From PubChem BioAssay (NCATS)
Inconclusive results are not listed. Active and inactive are the calls of the source. Calls come from the whole dose curve; as a rule, active = well fitted inhibition curve with a large enough effect; inconclusive = small, poorly fitted or top-dose-only effect; inactive = flat fitted curve, though single readings scatter.

What was measured:
Test in all cases: qHTS profiling for inhibitors of Plasmodium falciparum proliferation (AID 504749); note: nearly all actives have a fitted effect of over 60% in size
Conditions in all cases: P. falciparum in erythrocytes, SYBR Green DNA, 72 h; series mostly up to 28.7 µM
CP260 = system: CP260
Method in brief: (§1)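 Fluorescence of SYBR Green-bound parasite DNA, read at 485/535 nm, served as the growth measure. Infected erythrocytes were cultured with compound 72 h; artemisinin (0.29 uM) and DMSO wells defined the normalization range.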

CP262 = system: CP262
Method in brief: as §1

CP265 = system: CP265
Method in brief: as §1

CP266 = system: CP266
Method in brief: as §1

CP268 = system: CP268
Method in brief: as §1

CP269 = system: CP269
Method in brief: as §1

CP286 = system: CP286
Method in brief: as §1

CP291 = system: CP291
Method in brief: as §1

CP297 = system: CP297
Method in brief: as §1

CP305 = system: CP305
Method in brief: as §1

CP325 = system: CP325
Method in brief: as §1

CP329 = system: CP329
Method in brief: as §1

DFO2036 = system: DFO2036
Method in brief: as §1

DIV14 = system: DIV14
Method in brief: as §1

DIV17 = system: DIV17
Method in brief: as §1

DIV30 = system: DIV30
Method in brief: as §1

Dd2 = system: Dd2
Method in brief: as §1

ECU = system: ECU
Method in brief: as §1

CP335 = system: CP335
Method in brief: as §1

CP315 = system: CP315
Method in brief: as §1

Measured: Potency
Potency is the fitted concentration of half-maximal effect.

O=C(O)c1nc(=O)[nH]c(=O)[nH]1
not listed: CP335 | CP315
inactive: all other assays above

Fc1ccc(C(c2ccc(F)cc2)N2CCN(CC=Cc3ccccc3)CC2)cc1
inactive: CP262
active: CP305 13.5 µM | CP335 15.1 µM | DIV14 12 µM | DIV17 13.5 µM | DIV30 16.9 µM

N#Cc1c(N(CC(=O)O)CC(=O)O)sc(C(=O)O)c1CC(=O)O
inactive: all assays above

COc1c(C)c2c(c(O)c1CC=C(C)CCC(=O)OCCN1CCOCC1)C(=O)OC2
active: CP260 11.2 µM | CP265 7.94 µM | CP266 12 µM | CP268 12 µM | CP269 8.49 µM | CP286 7.08 µM | CP291 8.49 µM | CP297 12 µM | CP305 10.7 µM | CP315 13.5 µM | CP325 10.7 µM | CP329 7.57 µM | CP335 8.49 µM | DFO2036 10 µM | DIV14 13.5 µM | DIV17 15.1 µM | DIV30 12 µM | Dd2 11.2 µM | ECU 10 µM

Clc1ccc(COC(Cn2ccnc2)c2ccc(Cl)cc2Cl)c(Cl)c1 (stereo not drawn)
active: CP297 4.05 µM | CP325 5.1 µM | DFO2036 3.16 µM | DIV14 2.28 µM | DIV17 3.61 µM | DIV30 5.73 µM | ECU 1.26 µM

C=C1c2cccc(O)c2C(O)=C2C(=O)[C@@]3(O)C(O)=C(C(N)=O)C(=O)[C@@H](N(C)C)[C@@H]3[C@@H](O)[C@H]12
active: Dd2 1.78 µM
not listed: CP260 | CP286 | CP335
inactive: all other assays above

Cc1cc2nc3c(=O)[nH]c(=O)nc-3n(CC(O)C(O)C(O)CO)c2cc1C (stereo not drawn)
not listed: DIV14 | DIV17
inactive: all other assays above

NS(=O)(=O)c1cc(Cl)c(Cl)c(S(N)(=O)=O)c1
inactive: all assays above

CC(C)CN(C[C@@H](O)[C@H](Cc1ccccc1)NC(=O)O[C@H]1CO[C@H]2OCC[C@H]21)S(=O)(=O)c1ccc(N)cc1
not listed: DIV14 | DIV17 | DIV30
inactive: all other assays above

CN1CCN2c3ncccc3Cc3ccccc3C2C1 (stereo not drawn)
not listed: CP291 | DIV14 | DIV17 | Dd2 | CP335
inactive: all other assays above

COc1cc2c(cc1OC)CC(=O)N(CCCN(C)C[C@H]1Cc3cc(OC)c(OC)cc31)CC2
not listed: DIV14 | DIV17 | DIV30
inactive: all other assays above

CS(=O)(=O)c1ccc(C2=C(c3ccccc3)C(=O)OC2)cc1
inactive: all assays above

O=C1C(CCC(O)c2ccc(F)cc2)C(c2ccc(O)cc2)N1c1ccc(F)cc1 (stereo not drawn)
inactive: all assays above

CN1CC(=O)N2C(Cc3c([nH]c4ccccc34)[C@H]2c2ccc3c(c2)OCO3)C1=O (stereo partly drawn)
not listed: CP260 | DIV14 | DIV17
inactive: all other assays above

COc1ccnc(CS(=O)c2nc3ccc(OC(F)F)cc3[nH]2)c1OC (stereo not drawn)
not listed: DIV30
inactive: all other assays above

N#CC(c1ccc(Cl)cc1)c1c(Cl)cc(-n2ncc(=O)[nH]c2=O)cc1Cl (stereo not drawn)
not listed: DIV14 | DIV17
inactive: all other assays above
